Screening results as filed in PubChem.
RAD52 inh: RAD52 DNA annealing inhibitors, primary screen, biochemical, FRET, single point, set 2. DNA repair protein RAD52 homolog (Homo sapiens), P43351. recombinant RAD52 DNA annealing, FRET fluorescence. inhibition, % at 18.7 µM. 0.46% of 360,000 active;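 active means every replicate showing at least 50% inhibition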
Target sequence (P43351 whole entry, looked up): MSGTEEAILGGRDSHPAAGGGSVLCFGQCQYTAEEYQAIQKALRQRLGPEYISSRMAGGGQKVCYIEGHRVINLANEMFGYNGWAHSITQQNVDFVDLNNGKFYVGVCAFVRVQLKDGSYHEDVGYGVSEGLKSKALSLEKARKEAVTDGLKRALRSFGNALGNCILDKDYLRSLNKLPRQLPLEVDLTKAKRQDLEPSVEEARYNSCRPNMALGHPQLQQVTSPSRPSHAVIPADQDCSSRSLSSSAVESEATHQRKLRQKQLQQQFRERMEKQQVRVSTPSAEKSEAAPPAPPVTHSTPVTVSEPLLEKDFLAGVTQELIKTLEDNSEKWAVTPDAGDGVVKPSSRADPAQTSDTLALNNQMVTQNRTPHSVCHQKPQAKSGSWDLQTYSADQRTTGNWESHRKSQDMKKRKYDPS
RAD54 branch: inhibitors of human RAD54 branch migration, primary screen, biochemical, fluorescence, single point; 0.14% of 360,000 active; inhibition, % at 10.4 µM; AID 602329, 2012; DNA repair and recombination protein RAD54-like (Homo sapiens), Q92698; RAD54 Holliday junction branch migration, FAM/BHQ fluorescence;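 active means mean normalized replicate activity at least 40 and at least half of replicates scoring 40 or more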;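 further: 0% = median of neutral control wells and 100% = median of positive control wells; inhibitors cause a drop in the FAM fluorescence signal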
F508del corr: F508del CFTR correction, initial screen, CFBE line, single point | CFBE cells, YFP halide quenching; stimulated with forskolin plus potentiator P3; % fluorescence drop versus neutral controls | activity (quench increase), % at 7.58 µM | 0.36% of 350,000 active;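 active means mean added fluorescence quench of at least 8% versus neutral control, with both replicates also reaching 8%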;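 further: cells transiently co-express mutant CFTR-F508del with the halide-sensitive YFP; corrector assay measuring rescue of mutant channel to the surface after 24 h compound exposure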
EWS-Fli block: EWS/Fli-driven NR0B1 reporter inhibitors, primary screen, A673 cells, NR0B1 luciferase, luminescence, MLPCN library. viability-normalised. inhibition, % at 12.6 µM. 0.67% of 350,000 active;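 active means mean inhibition of at least 50% after viability correction, with every replicate also passing that limit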;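 further: firefly luciferase signal divided by Alamar Blue viability fluorescence both relative to DMSO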
LGR2 inh: inhibitors of bursicon-induced LGR2 CRE-luciferase signal, primary screen, cell-based, HEK293, CRE-luciferase reporter, bursicon stimulation; Drosophila bursicon receptor LGR2 (rickets); bursicon-stimulated, 4 h; inhibition, % at 9.99 µM; 0.35% of 380,000 active; AID 720647, 2013;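 active means drop in luminescence signal, shown as inhibition above about 50% in the replicate tests, limit read from the data, passing the limit was not always enough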;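 further: agonist challenge used bursicon conditioned medium at about half maximal strength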
INS-1E GSIS act: GLuc luminescence reporter in INS-1E cells, primary screen for activators of glucose-dependent secretion of insulin. INS-1E GLuc reporter insulin secretion, 2-3 h. activation, % at 16.6 µM. AID 743287, 2014. 0.61% of 370,000 active;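 active means lowest replicate activation of at least 40%, so every replicate reaches that level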;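 further: 0% = median of neutral control wells and 100% = median of IBMX positive control wells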
An asterisk follows results filed as active; . = not tested or not shown; ! = not active in a repeat. Only some compounds are listed: those with a hit (about 1.8% of all), similar ones and a draw of the others.

SMILES	RAD52 inh	RAD54 branch	F508del corr	EWS-Fli block	LGR2 inh	INS-1E GSIS act
OCCN(CCO)c1cc2c3ccccc3ccc2c2ccccc12	1.0	.	0.4	-12.7	84.9*	-0.3
COc1ccc(NC(=O)N2CCCCN3[C@H](CO)[C@@H](c4ccc(-c5ccccc5F)cc4)[C@@H]3C2)cc1	55.7*	6.9	1.9	20.9	21.8	-14.1
CC(=O)N1CCSc2ccc(S(=O)(=O)Nc3ccccc3C)cc21	0.2	0.3	0.7	.	-10.3	14.6
COc1ccccc1NC(=O)N(C)C[C@H]1OCc2cnnn2CCCC(=O)N([C@@H](C)CO)C[C@@H]1C	6.7	-5.9	1.4	-4.4	4.1	1.5
CCCc1nc(SCC(=O)Nc2ccccc2)c2c(=O)n(C)c(=O)n(C)c2n1	-12.4	-1.1	1.3	-9.8	20.0	4.3
CC(C)NC(=O)NC(=O)COC(=O)c1ccc(OC(F)(F)F)cc1	.	4.8	.	.	11.9	9.5
O=C(N/N=C/c1c(O)ccc2ccccc12)c1ccc(Br)o1	-80.5	-19.8	12.4*	.	16.9	-9.8
Cc1ccc([N+](=O)[O-])c(C(=O)N/N=C/c2cccnc2)c1	-13.5	-9.7	-0.9	0.7	-18.9	-2.1
Cc1noc(C)c1S(=O)(=O)Nc1ccc2c(c1)C(=O)N([C@H](C)CO)C[C@@H](C)[C@H](CN(C)S(=O)(=O)c1ccc(F)cc1)OCCCC[C@@H](C)O2	58.6*	-8.1	-1.6	6.3	3.1	-13.3
C[C@@H]1CN([C@@H](C)CO)C(=O)CCCn2nncc2CO[C@H]1CN(C)C(=O)Nc1ccc(N2CCN(C)CC2)cc1	58.2*!	5.5	0.5	-10.5	3.5	10.8
COc1cc2ccccc2cc1C(=O)Nc1ccc2oc(=O)ccc2c1	-10.6	0.1	2.2	-12.2	3.3	155.6*
COc1ccc(NC(=O)c2c(C)noc2C)cc1S(=O)(=O)N1CCCCC1	-10.5	-1.2	0.4	-0.6	-4.3	3.7
COc1ccc(/C=N/NC(=S)Nc2cccc(C(=O)O)c2)cc1	-1.0	.	1.4	2.4	75.2*	4.2
O=C(Nc1ccc(F)cc1)N1C[C@@H]2N[C@H](C1)C2c1ccc(-c2ccccc2F)cc1 (some centres undefined)	55.3*!	.	-6.6	-4.4	7.5	-8.7
Cn1c(=O)[nH]c(=O)c2c1nc(Br)n2Cc1cccc(Br)c1	-9.6	1.6	7.5	56.4*	-4.7	4.6
CN(C)C(=O)COC(=O)c1cccnc1Nc1ccccc1F	-10.8	.	.	7.9	-2.0	79.5*
C/C=C/Cn1c(N2CCCCCC2)nc2c1c(=O)[nH]c(=O)n2C	.	-3.4	.	.	4.9	61.8*
COc1cccc(C=Nc2ccc(N3CCOCC3)cc2)c1O	7.5	11.9	-0.1	16.1	-2.8	-2.0
COc1ccc(C2=Nn3c(nnc3-c3ccccc3C(F)(F)F)SC2)cc1OC1CCOC1 (centres undefined)	-3.0	1.2	7.1	32.2	2.6	74.9*
O=C(CCl)Nc1ccc(N=Nc2ccccc2)cc1	-1.5	2.7	-0.8	-5.2	-112.3	-29.2
CCN1CCC(O)(/C=C/c2ccc(C(C)C)cc2)C(C(=O)/C=C/c2ccc(C(C)C)cc2)C1 (centres undefined)	18.0	.	-2.2	56.4*	32.5	24.0
N#Cc1cc2cc3c(cc2nc1SCC(=O)N1CCOCC1)OCCO3	-24.2	-10.0	0.2	56.6*	22.2	7.0
CCCC(C)(C)C(=O)N1CCC1(C)C(=O)NS(=O)(=O)c1ccc(Cl)cc1 (centres undefined)	-14.2	-8.3	-0.4	10.3	18.6	42.2*
Cc1noc(C)c1NC(=O)N(C)C[C@H]1Oc2ccc(NS(=O)(=O)c3ccccc3)cc2C(=O)N([C@@H](C)CO)C[C@@H]1C	-1.7	-2.5	1.0	-2.8	5.8	18.0
COC(=O)C1=C(C)N(Cc2ccccc2C(F)(F)F)C(=NCc2ccc(OC)cc2)NC1c1ccc(Cl)cc1 (centres undefined)	-9.5	.	0.8	13.4	4.2	87.3*
SMILES	RAD52 inh	RAD54 branch	F508del corr	EWS-Fli block	LGR2 inh	INS-1E GSIS act
Cc1ccccc1-c1nc(NCC2CC2)nc2ccsc12	-89.0	-2.9	3.1	-5.2	-17.9	-1.7
CCCNC(=O)N1C[C@H](C)[C@H](OC)CN(C)C(=O)c2cc(NC(C)=O)ccc2OC[C@@H]1C	-5.5	-8.4	-2.1	-4.0	10.3	8.9
Cc1ccc2cc(CN(Cc3ccco3)C(=O)c3ccccc3)c(=O)[nH]c2c1C	.	-8.1	.	.	.	.
CN(c1ccccc1)S(=O)(=O)c1ccc(NC(=O)c2nc(S(C)(=O)=O)ncc2Cl)cc1	-37.7	-5.6	-0.2	57.6*	9.8	35.8
FC(F)(F)c1ccc(Cl)c(-n2c(Cc3cccs3)n[nH]c2=S)c1	-12.0	1.2	-1.8	-4.2	10.2	40.5*
CO[C@@H]1CN(C)C(=O)c2ccc(NC(=O)C3CC3)cc2OC[C@@H](C)N(Cc2ccccc2C(=O)O)C[C@H]1C	2.4	5.6	-0.1	-2.2	-1.4	18.3
Cc1cccc(N2CCN(C(=O)c3cccc(N4CCCC4=O)c3)C(C)C2)c1 (centres undefined)	-8.2	-8.1	6.8	59.9*	-2.6	-5.1
